A short description of assay [1]: HepG2 liver cancer cell viability effects, profiling panel, resazurin fluorescence, 24 h, PK04 Diversity Set (AID 1172). Also: test concentration not given here. The following applies: higher = more signal.
Assay [2] can be described thus: basal S. cerevisiae growth modulation, no modifier, primary screen, OD600, strain BY4716, 24 h, basal condition (AID 1173). The following applies: OD600, 24 h, higher = more signal, called active from +8 up or from −8 down.
Assay [3] is described as follows: MM1S myeloma cell viability, profiling panel, resazurin fluorescence, basal, 24 h, PK04 Diversity Set (AID 1174).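 Also: MM1S multiple myeloma cell line; test concentration not given here.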 The following applies: higher = more signal, called active from +8 up or from −8 down.
In assay [4] the target is Dihydroorotate dehydrogenase (quinone), mitochondrial (Plasmodium falciparum (isolate 3D7)) (UniProt Q08210). The assay is described as follows: PfDHODH enzyme inhibitors, primary screen, biochemical, C-terminal His tag, absorbance 600 nm (AID 1175).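 Also: recombinant parasite enzyme with a five histidine tag at its C terminus; test concentration not given here.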 The following applies: DCIP absorbance 600 nm, higher = more signal, called active from +8 up or from −8 down.
Dihydroorotate dehydrogenase (quinone), mitochondrial (Plasmodium falciparum (isolate 3D7)), sequence (Q08210 whole entry, looked up): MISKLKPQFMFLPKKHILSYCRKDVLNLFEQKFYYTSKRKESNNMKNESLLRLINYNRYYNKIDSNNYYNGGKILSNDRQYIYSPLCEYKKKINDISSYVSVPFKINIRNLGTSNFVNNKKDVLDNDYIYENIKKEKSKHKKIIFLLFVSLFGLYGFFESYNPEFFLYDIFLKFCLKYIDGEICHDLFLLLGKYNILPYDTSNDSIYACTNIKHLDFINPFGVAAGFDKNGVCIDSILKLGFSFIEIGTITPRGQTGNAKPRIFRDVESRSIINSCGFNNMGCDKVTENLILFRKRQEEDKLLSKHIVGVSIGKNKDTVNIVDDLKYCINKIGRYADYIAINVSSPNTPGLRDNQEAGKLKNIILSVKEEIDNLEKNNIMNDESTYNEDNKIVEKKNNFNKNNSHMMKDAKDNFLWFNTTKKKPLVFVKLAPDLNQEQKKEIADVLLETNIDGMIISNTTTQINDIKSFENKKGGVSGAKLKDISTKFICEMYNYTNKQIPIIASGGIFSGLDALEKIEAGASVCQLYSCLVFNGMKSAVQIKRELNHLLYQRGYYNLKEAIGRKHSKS
Assay [5] is described as follows: P. aeruginosa biofilm formation inhibitors, primary screen, strain PAO1, LB-PBS medium, absorbance 600 nm (AID 1176). Also: test concentration not given here. The following applies: P. aeruginosa PAO1 growth/biofilm, A600, 12 h; higher = more signal.
The nature of assay [6]: S. cerevisiae RM11-1a growth modifiers, primary screen, strain RM11-1a, OD600, basal, 24 h (AID 1177).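 Also: cultures grown under basal conditions with no added stressor; test concentration not given here.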 The settings on record: OD600, 24 h, higher = more signal, called active from +8 up or from −8 down.
The nature of assay [7]: E. coli acrAB mutant growth effects, primary screen, E. coli filamentation inducers, strain DRC39, OD650, 24 h (AID 1178).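 Also: growth measured as culture turbidity by optical density at 650 nm; test concentration not given here.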 The following applies: higher = more signal, called active from +8 up or from −8 down.
A short description of assay [8]: E. coli acrAB mutant growth effects, primary screen, E. coli filamentation inducers, strain DRC39, OD650, 48 h (AID 1179).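 Also: screen aims at cell division blockers that make cells filament.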 The settings on record: E. coli DRC39 delta-acrAB growth, higher = more signal, called active from +8 up or from −8 down.
Assay [9] in a line: RPMI8226 myeloma cell viability, profiling panel, resazurin fluorescence, basal, 24 h, PK04 Diversity Set (AID 1180).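 Also: RPMI8826 multiple myeloma cell line at 5000 cells per well; test concentration not given here.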 The following applies: higher = more signal.
Assay [10] deals with E3 ubiquitin-protein ligase XIAP (Homo sapiens) (UniProt P98170). The assay can be described thus: XIAP binders, primary screen, biophysical, small-molecule microarray, fluorescence 635 nm (AID 1181).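 Also: score merges 667 nm emission and signal to noise over triplicate slides.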 The settings on record: small-molecule microarray binding, higher = more signal.
E3 ubiquitin-protein ligase XIAP (Homo sapiens), sequence (P98170 whole entry, looked up): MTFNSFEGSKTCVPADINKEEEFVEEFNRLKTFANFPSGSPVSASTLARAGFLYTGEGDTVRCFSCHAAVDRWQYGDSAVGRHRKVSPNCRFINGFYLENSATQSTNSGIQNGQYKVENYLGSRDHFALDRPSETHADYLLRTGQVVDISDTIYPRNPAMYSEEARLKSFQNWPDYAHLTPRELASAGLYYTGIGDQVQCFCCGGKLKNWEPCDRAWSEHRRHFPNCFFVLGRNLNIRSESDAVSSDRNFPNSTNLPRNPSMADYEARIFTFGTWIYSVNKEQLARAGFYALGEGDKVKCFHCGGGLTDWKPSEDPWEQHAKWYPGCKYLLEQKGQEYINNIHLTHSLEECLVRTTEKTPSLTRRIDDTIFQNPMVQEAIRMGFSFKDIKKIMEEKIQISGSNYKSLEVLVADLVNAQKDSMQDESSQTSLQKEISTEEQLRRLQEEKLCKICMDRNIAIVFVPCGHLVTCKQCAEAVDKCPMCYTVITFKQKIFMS

Active and inactive are the calls of the source. Unless noted, no rule for the calls is given here.

Regarding `COc1ccc(O[C@H]2C=C[C@@H](c3ccccc3)O[C@@H]2COC(=O)CCC(C)=NOC[C@@H](O)[C@H]2O[C@@H]3OC(C)(C)O[C@@H]3[C@H]2O)cc1`, the z-score in assay [1] was 0.0784; in assay [2], -0.727 (inactive); in assay [3] it was 0.0383 (inactive); in [5] it was -0.348 (inactive); in assay [6], 0.28 (inactive); in assay [7], 1.18 (inactive). Besides, the z-score in [8] was -1.02 (inactive); in assay [9] it was 1.04. Moreover, the figures for the composite z-score in assay [4] and in assay [10] were -1.15 (inactive) and -0.0559, respectively.

Consider `CCC1=NOC(CCC2CC(OC(=O)NCc3cccc4c3OCO4)CC3(CCCC(COC(=O)NCCc4ccccc4OC)O3)O2)C1` (stereo not given), for which the z-score is -0.211 in assay [1]; -0.101 (inactive) in assay [2]; 0.0125 (inactive) in [3]; 1.43 (inactive) in assay [5]; -0.509 (inactive) in assay [6]; 1.13 (inactive) in [7]. Moreover, the values for the z-score in [8] and in [9] were 0.918 (inactive) and 0.718, respectively. Further, the composite z-score in assay [4] is -0.104 (inactive); in assay [10], -0.294.

As for `CC(C)=CCCC(C)=CCON=C1C[C@@H](O)[C@@H](O)[C@@H]2[C@@H]3C(=O)N(Cc4ccccc4)C(=O)[C@@H]3CC[C@H]12`, the z-score in assay [1] is 1.17; in assay [2] it was -2.99 (inactive); in assay [3] it was 1.14 (inactive); in assay [5], 0.507 (inactive); in assay [6] it was -1.28 (inactive); in [7], -0.366 (inactive). The z-score in assay [8] is 0.167 (inactive); in assay [9] it was 0.369. The composite z-score is -0.88 (inactive) in assay [4] and -0.177 in assay [10].

As to `CCOC(=O)[C@H](Cc1ccccc1)NC(=O)CCC1CC(OC(=O)NCc2cccc3ccccc23)CC2(CCCC(COC(=O)NCC(c3ccccc3)c3ccccc3)O2)O1` (stereo not given in full), the z-score was 0.812 in assay [1]; -0.38 (inactive) in [2]; 0.923 (inactive) in [3]; -0.163 (inactive) in assay [5]; -0.714 (inactive) in [6]; -0.371 (inactive) in assay [7]. Also, the z-score in assay [8] is -0.661 (inactive); in assay [9] it was 1.27. Besides, the composite z-score is -0.305 (inactive) in [4] and 0.0655 in [10].

Take `O=C1CCCC=C1C(O)CCOC(c1ccccc1)(c1ccccc1)c1ccccc1` (stereo not given): the z-score in [1] was 0.0714; in assay [2] it was -0.529 (inactive); in [3] it was 0.0795 (inactive); in assay [5], 0.368 (inactive); in [6] it was 1.25 (inactive); in assay [7], 0.0368 (inactive). Besides, the z-score in assay [8] was -0.356 (inactive); in assay [9] it was -0.193. In addition, the composite z-score was 0.466 (inactive) in assay [4] and 0.412 in assay [10].

For `CCOC(=O)[C@H](Cc1ccccc1)NC(=O)CCC1CC(OC(=O)NCCc2ccc(F)cc2)CC2(CCCC(COC(=O)NCCCN3CCCC3=O)O2)O1` (stereo not given in full), the z-score was -0.0038 in [1]; -0.196 (inactive) in [2]; 0.374 (inactive) in assay [3]; 0.781 (inactive) in [5]; -1.25 (inactive) in assay [6]; -0.198 (inactive) in assay [7]. Besides, the z-score in assay [8] was -0.926 (inactive); in assay [9] it was 0.898. In addition, the composite z-score was -1.73 (inactive) in assay [4] and -0.0622 in assay [10].

With `Cc1ccc(S(=O)(=O)N[C@@H]2COC(=O)[C@@H](C)COC(=O)CC=C[C@H]2C)cc1`, the z-score in assay [1] was 0.0896; in [2], 0.426 (inactive); in [3] it was 0.258 (inactive); in [5], -0.413 (inactive); in [6], 1.02 (inactive); in assay [7], 0.155 (inactive). For the same molecule, the z-score is -0.73 (inactive) in [8] and -0.0722 in [9]. In addition, the values for the composite z-score in [4] and in assay [10] were 0.264 (inactive) and 0.214, respectively.

Take `O=C(NN=C1C[C@@H](O)[C@@H](O)[C@@H]2[C@@H]3C(=O)N(C[C@@H]4CCCO4)C(=O)[C@@H]3CC[C@H]12)OCc1ccccc1`: the z-score was -0.136 in [1]; 0.267 (inactive) in [2]; -0.239 (inactive) in assay [3]; -0.531 (inactive) in assay [5]; -0.0555 (inactive) in assay [6]; 0.593 (inactive) in [7]. Further, the z-score was 0.191 (inactive) in [8] and 0.664 in assay [9]. For the same molecule, the composite z-score was -0.02 (inactive) in assay [4] and 0.0451 in assay [10].

For the molecule `CCOC(=O)[C@H](CC(C)C)NC(=O)CCC1CC(OC(=O)NCc2cccc3ccccc23)CC2(CCCC(COC(=O)NCC3CCCCC3)O2)O1` (stereo not given in full), the z-score in assay [1] was 0.865; in [2], -0.0452 (inactive); in assay [3], 1.27 (inactive); in [5] it was -1.45 (inactive); in [6], -0.288 (inactive); in assay [7] it was -0.765 (inactive). Also, the z-score is -0.0838 (inactive) in assay [8] and 0.463 in assay [9]. Moreover, the figures for the composite z-score in [4] and in [10] were -2.33 (inactive) and -0.0333, respectively.

Consider `COC(=O)CC=C[C@H](C)[C@@H](OCc1cccc(Br)c1)[C@@H](C)[C@H](OC)C1CCCCC1`, for which the z-score in assay [1] was -0.363; in assay [2], -0.949 (inactive); in [3], 0.0742 (inactive); in assay [5], -1.16 (inactive); in [6], 0.161 (inactive); in assay [7] it was 0.474 (inactive). The z-score in assay [8] is -0.596 (inactive); in assay [9], -0.171. For the same molecule, the composite z-score is -0.498 (inactive) in assay [4] and -0.318 in assay [10].

Regarding `CO[C@H]1COC(=O)CC=C[C@H](C)[C@@H](OC)COC(=O)[C@@H](C)COC(=O)CC=C[C@@H]1C`, the z-score is -0.0033 in assay [1]; -1.2 (inactive) in [2]; 0.277 (inactive) in assay [3]; -0.92 (inactive) in assay [5]; -0.288 (inactive) in assay [6]; 0.224 (inactive) in assay [7]. Besides, the z-score in assay [8] is -0.979 (inactive); in assay [9], 0.721. In addition, the composite z-score was 0.151 (inactive) in assay [4] and -0.142 in assay [10].

The values are drawn from PubChem BioAssay.
